Rows were chosen to be rich in hits. Some 19% of all compounds tested hit in one or more screens of this group.
SARS PLpro yeast: inhibitors of SARS-CoV papain-like protease in yeast | S. cerevisiae expressing SARS-CoV PLpro, growth rescue | Potency, µM (series often up to 32.9 µM), for inactives: at the highest dose activity, positive = growth rescue, most hits filed as activators | hit rate 0.19% among 330,000 | AID 485353; calls by dose curve; further: potency means the concentration at half of the fitted maximal effect; 0% is about no effect; nearly all actives have a fitted effect of over 55% in size
CHX counter: counter-screen for Shiga toxin inhibitors: cycloheximide protein synthesis inhibition. cell reporter, cycloheximide protein synthesis inhibition counterscreen. max response, %. hit rate 12% among 300,000. AID 2314; in the data active means max response mostly above about 13%, no sharp cut-off; inactive means mostly below about 14%; further: read at 38.3 µM for the half of the compounds with a filed dose; 0% is about no effect
Shiga inhibitor: inhibitors of Shiga toxin in Vero cells; Vero cells, Shiga toxin protein synthesis inhibition reporter; inhibition, % at 38.7 µM; hit rate 9.2% among 290,000; in the data active means inhibition mostly above about 28%, no sharp cut-off; inactive means mostly below about 43%; further: 0% is about no effect
AMA1 RON2 block: AMA1-RON2 (P. falciparum) interaction inhibition | AlphaScreen AMA1-biotinylated RON2 peptide binding | Potency, µM (highest dose often 58.2 µM), inactives show top-dose activity change, negative = inhibition, hits mostly inhibitors | hit rate 0.2% among 360,000 | AID 720542;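 further: potency means the concentration at half of the fitted maximal effect; 0% = vehicle wells and -100% = peptide control; nearly all actives have a fitted effect of over 45% in size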
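AMA1 (3D7) with his tag at 25 nM final met compounds first, then biotinylated RON2 peptide at 25 nM; detection used donor plus acceptor beads, 10 µg/mL apiece, read by AlphaScreen after 30 min at room temperature.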
Pf growth 96h: inhibits malaria parasite growth, 96 h | Potency, µM (series often up to 28.7 µM), without a hit: top-dose activity change, negative = inhibition, usual class: inhibitors | P. falciparum luciferase reporter growth, 96 h | hit rate 6.9% among 320,000 | AID 504834; further: potency means the concentration at half of the fitted maximal effect; on the % scale 0 is the no-effect control and ±100 the full control effect
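Two parasite generations (96 h, 37 C, 5% CO2) of compound exposure in infected erythrocytes (0.05% parasitemia, 2% hematocrit). Luciferase-reporter P. falciparum; decreased luminescence indicates inhibited growth, aimed at apicoplast-acting delayed death.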
Pf growth 48h: inhibits P. falciparum growth in the first generation, 48 h; Potency, µM (top dose mostly 28.7 µM), without a hit: at the top dose activity change, negative = inhibition, actives largely listed as inhibitors; P. falciparum luciferase growth in erythrocytes, 48 h; hit rate 5.9% among 310,000; AID 504832; further: potency means the concentration at half of the fitted maximal effect; on the % scale 0 is the no-effect control and ±100 the full control effect
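Growth was read as firefly luciferase luminescence after a 48 h, 37 C, 5% CO2 exposure of compounds to reporter-bearing P. falciparum cultures (0.1% parasitemia, 2% hematocrit final) in Albumax-supplemented RPMI 1640.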
Numbers without * were called inactive; ? = inconclusive; . = no result shown; [ ] = dose if it differs, or a comment. Unless noted, the call rests on the fitted dose curve; in most records, active means well fitted curve in the direction sought with a large enough effect; inconclusive means small, poorly fitted or top-dose-only effect, or another doubt; inactive means no such curve, though single readings can be large; an effect the other way counts as inactive or inconclusive.

SMILES	SARS PLpro yeast	CHX counter	Shiga inhibitor	AMA1 RON2 block	Pf growth 96h	Pf growth 48h
Cc1csc(NC(=O)CSc2nc(C)cs2)n1	1%	17*	25	9%	.	16%
Cn1c(N)c(S(=O)(=O)NCc2ccc(Cl)cc2)c(=O)n(C)c1=O	0%	-3	-4	10%	23%	-24%
CCOC(=O)C1CCCN(C(=O)c2ccncc2)CC1 (centres undefined)	.	.	.	15%	.	.
CCCCNC(=O)/C=C1\Sc2ccccc2NC1=O	12%	23	13	31%	?	18%
C/C(=N\NC(N)=S)c1ccc(-n2ccnc2)cc1	3%	-3	-6	94%	?	?
O=C(COc1ccccc1Cl)Nc1cc(Cl)ccc1O	-1%	12	59	-2%	13%	?
O=c1[nH]nnc2cc(Cl)ccc12	.	.	.	10%	.	.
O=C1CN(C(=O)NCCC(=O)NC2CCCCC2)c2ccccc2N1	1%	-1	-3	-5%	-23%	-6%
COc1ccccc1P(=O)(c1ccccc1)c1ccc([N+](=O)[O-])cc1 (centres undefined)	-3%	-1	-8	-5%	-1%	-9%[0.00184 µM]
COc1ccccc1OCC(=O)N/N=C/C=C/c1ccc([N+](=O)[O-])o1	-39%	19*	13	14%	1.5µM*	4.1µM*
CC(=O)c1cccc(NC(=O)COC(=O)CCC(=O)c2cccs2)c1	-4%	.	.	12%	?	47%
COc1ccc(CCN2CC(C(=O)N(C)CCOc3ccccc3)CCC2=O)cc1 (centres undefined)	-2%	26*	22	-7%	5%	-12%
COC(=O)c1ccccc1NC(=O)CNC(=O)c1ccco1	2%	-4	-12	4%	?	9%
O=C(NCC1OCCc2ccccc21)c1ccco1 (centres undefined)	-2%	19*	34*	42%	132%	-5%
Cc1ccc(F)cc1C(=O)N1CCCC1(C)C(=O)NCC(C)C (centres undefined)	.	.	.	-5%	.	.
Cc1cc(C)cc(NC(=O)C2CCN(S(=O)(=O)c3ccc4c(c3)NC(=O)C(C)S4)CC2)c1 (centres undefined)	-3%	-2	-2	-11%	?	?
O=C(O)CCC(=O)Nc1ccc(OCC(=O)O)cc1	5%	15	16	33%	.	10%
CC(C)c1ccc(NC(=S)N2CCN(C)CC2)cc1	-2%	37*	37*	0%	141%	65%
CCOC(=O)c1ccc2c(c1)n(CC)c(/C=C/N(C)c1ccccc1)[n+]2CC	-6%	-3	-9	7%	-1%	1.2µM*
Cc1snc(SCC(=O)c2ccc(Cl)cc2)c1C#N	-1%	35*	58*	10%	242%	97%
COc1cc(/C=C/C(=O)OC2CC3CCC2(C)C3(C)C)ccc1O (centres undefined)	-9%	14*	23	3%	3%	?
Cn1cc(SCC(=O)Nc2ccc3c(c2)OCCO3)c2ccccc21	-20%	24*	63*	-8%	33%	28%
COc1ccccc1Nc1nc(C)cc(C)n1	26%	-3	15	1%	?	1%
Cc1ccc2nc(Br)c3c(c2c1)OC(CBr)C3 (centres undefined)	-9%	-1	-13	13%	?	0%
COc1ccc(Nc2nc(N)nc(C(F)(F)F)n2)c(OC)c1	-2%	25*	46	-4%	?	17%
SMILES	SARS PLpro yeast	CHX counter	Shiga inhibitor	AMA1 RON2 block	Pf growth 96h	Pf growth 48h
COc1ccc(N2CCN(C(=O)CSc3ccccc3N)CC2)cc1	0%	12*	-3	-6%	.	-17%
COc1ccc(CC(=O)Nc2ccc(-c3csc(C)n3)cc2)cc1	2%	13	35	-3%	.	15%
CCCCC(CC)CNC(=O)CN1C(=O)NC2(CCc3ccccc32)C1=O (centres undefined)	2%	-1	-6	28%	-3%	-25%
O=C(NCc1ccco1)c1cc(-c2ccc(F)cc2)on1	-1%	59*	92*	-2%	?	49%
COc1cc(OC)nc(NC(=O)NS(=O)(=O)c2ccccc2Cl)n1	1%	-1	-6	0%	54%	25%
COc1ccc(-c2ccccc2)cc1NC(=O)C1(C)CCN1C(=O)C(C)C (centres undefined)	.	.	.	10%	.	.
O=C(CN1C(=O)C2CC=CCC2C1=O)Nc1ccc(F)cc1F (centres undefined)	4%	.	.	9%	5%	-10%
CC(=O)Nc1c(Br)cc2c(c1Br)C(=O)c1ccccc1-2	.	.	.	14%	.	.
CC1=C(C(=O)OC(C)C)C(c2ccc(Cl)cc2)n2c(sc(=Cc3ccc(OCC(=O)O)cc3)c2=O)=N1 (centres undefined)	.	.	.	1%	.	.
CC(C)c1oc(=O)cc2c1[C@@H](O)[C@H]1OC(=O)[C@@]3(C)CC[C@@H](O)[C@@]2(C)C13 (some centres undefined)	13%	-4	-29	6%	2.6µM*	2.9µM*
O=C(N/N=C/c1cccc2ccccc12)c1cccc(F)c1	-8%	63*	79*	0%	0%	?
CC(C)CC1NC(=O)c2cc3ccccc3cc2-n2c1nc1ccc(Cl)cc1c2=O (centres undefined)	.	.	.	-2%	.	.
Cc1ccc(OCc2nc(-c3ccccn3)n[nH]2)cc1	-1%	32*	52	?	.	43%
C#CCOCCOCCOCCNc1nc(N2CCN(C(=O)CCCCCCCCCCNC(=O)[C@H](CCC(=O)O)n3cc(CCCCCN)nn3)CC2)nc(N2CCN(C(=O)CCCCCCCCCCNC(=O)[C@@H]([C@H](C)O)n3cc(C)nn3)CC2)n1	-2%	.	.	11%	?	3.3µM*
Cc1cc(C)cc(NC(=O)[C@H](Cc2c[nH]c3ccccc23)NC(=O)[C@@H]2Cc3ccccc3CN2)c1	-7%	-2	-6	40%	?	9.3µM*
COc1ccc(NCc2nn(CC(=O)c3ccc(Br)cc3)c3[n+]2CCCCC3)cc1	0%	26	32	?	?	1.9µM*
CC1(C)C(=O)OC(c2cccs2)C(C)(C)C1=O (centres undefined)	-6%	-5	-16	1%	1.9µM*	3%
CN1CCC(OC(=O)COc2ccc(C(C)(C)C)cc2)CC1	5%	-1	-3	-3%	22%	11%
O=C(NCCCN1CCCC1=O)Nc1ccccc1F	-3%	19*	37*	-9%	11%	42%
COCCNC(=O)c1cc2ncc(Br)cn2n1	-4%	7	18	-7%	31%	.
Cc1ccc2c(c1)C(=NC1CCCCC1)c1cc3ccccc3nc1-2	-8%	51*	41*	-10%	267%	172%

Screening results as filed in PubChem BioAssay.
